# Legend:
# Experiment in all cases: PBM binding z-score (relative to random genomic background probes); higher = stronger binding; sequences stand for … in GC…GCGATTGACAGCGTAGAATGAAGG
# [1] = tested on: PPARg:RXRa DBDmut IVT, anti-RXR (DBD mutation: RXRa K156A/R161A, NR concentration 270 nM, RXRa partner concentration 90 nM)
# Method in brief: (§1)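 Ligand-free nuclear receptor dimers were applied to custom Agilent 4×180K protein-binding microarrays whose double-stranded probes carried direct-repeat seeds, single-nucleotide variants, half-site ablations and random human genomic background sequences in 34-nt variable regions. Incubation lasted 1 h. Binding z-scores were computed against the random background probes from regression-normalized fluorescence.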
# [2] = tested on: PPARg:RXRa IVT, anti-PPARg (NR concentration 270 nM, RXRa partner concentration 90 nM)
# Method in brief: as §1
# [3] = tested on: PPARg DBDmut:RXRa IVT, anti-PPARg (DBD mutation: PPARg1 K132A/R137A, NR concentration 270 nM, RXRa partner concentration 90 nM)
# Method in brief: as §1
# [4] = tested on: PPARg DBDmut IVT, anti-PPARg (DBD mutation: PPARg1 K132A/R137A, NR concentration 270 nM)
# Method in brief: as §1
# [5] = tested on: PPARg homodimer (NR concentration 180 nM)
# Method in brief: as §1
# [6] = tested on: PXR:RXRa (NR concentration 270 nM, RXRa partner concentration 90 nM)
# Method in brief: as §1
# [7] = tested on: PXR homodimer (NR concentration 270 nM)
# Method in brief: as §1
# [8] = tested on: RARa:RXR (NR concentration 270 nM, RXRa partner concentration 90 nM)
# Method in brief: as §1
# [9] = tested on: RARa homodimer (NR concentration 270 nM)
# Method in brief: as §1
# [10] = tested on: RARb:RXRa (NR concentration 270 nM, RXRa partner concentration 90 nM)
# Method in brief: as §1
# [11] = tested on: RARb homodimer (NR concentration 270 nM)
# Method in brief: as §1
# [12] = tested on: RARg:RXRa (NR concentration 270 nM, RXRa partner concentration 90 nM)
# Method in brief: as §1
# [13] = tested on: RARg homodimer (NR concentration 270 nM)
# Method in brief: as §1
# [14] = tested on: RXRa DBDmut IVT, anti-RXR (DBD mutation: RXRa K156A/R161A, NR concentration 90 nM)
# Method in brief: as §1
# [15] = tested on: RXRa homodimer (NR concentration 180 nM)
# Method in brief: as §1
# [16] = tested on: THRa:RXRa (NR concentration 90 nM, RXRa partner concentration 90 nM)
# Method in brief: as §1
# [17] = tested on: THRa homodimer (NR concentration 90 nM)
# Method in brief: as §1
# [18] = tested on: VDR homodimer (NR concentration 270 nM)
# Method in brief: as §1
Sequence,PBM binding z-score [1],PBM binding z-score [2],PBM binding z-score [3],PBM binding z-score [4],PBM binding z-score [5],PBM binding z-score [6],PBM binding z-score [7],PBM binding z-score [8],PBM binding z-score [9],PBM binding z-score [10],PBM binding z-score [11],PBM binding z-score [12],PBM binding z-score [13],PBM binding z-score [14],PBM binding z-score [15],PBM binding z-score [16],PBM binding z-score [17],PBM binding z-score [18]
CCAGACAGGTGATAAGGTAACTCAGCCTCGATTA,0.812,0.261,0.0987,-0.29,1.14,-0.0216,0.227,0.472,0.984,0.359,0.435,0.392,0.586,0.284,0.276,1.77,1.72,0.103
CAAACTATGTCACGAAAGGTCAAAGTCGAATGAC,5.09,5.93,3,0.957,3.47,6.07,2.12,6.01,2.87,4.92,5.15,6.02,5.58,1.55,6.73,4.49,1.4,2.8
ATCGAAAGGTCGAGATGAGTATAGAGAAAGGGAA,-0.278,1.33,1.47,1.2,1.05,2.02,0.117,2.52,0.436,3.66,1.97,3.79,3.54,0.857,3.81,1.93,-0.434,0.309
TAGCCTAGGTCATGCGGGCTAGTATAGTGTCGGC,1.62,2.81,-0.158,-0.27,0.331,1.07,-0.632,1.97,-0.868,3.86,2.99,3.77,3.75,0.197,2.92,3.15,0.88,0.2
GATACAGGGTCAAGGCCAGAGTGCGCGTATTGAT,2.75,4.1,0.884,0.0154,3.05,3.92,0.307,4.99,1.02,4.28,3.82,5.48,5.27,2.42,5.94,3.42,1.27,2.96
AGTCAGAGTTCAGGACGAGGTAACGTAAAGCACG,-0.749,0.676,0.355,-0.341,1.36,3.45,1.88,2.67,0.511,3.62,2.72,4.62,4.28,3.5,3.59,3.79,1.53,3.75
GCGACTGGGGCATCAGCAGGTTACAATAACTTAA,3.24,3.27,-0.414,-0.53,0.365,0.0826,-0.126,0.651,-0.54,0.753,0.719,0.817,0.522,-0.00722,0.334,0.895,0.0253,-0.0954
AGAATGAGGTTATACGTAGATCAGGGAGGAAAGT,3.75,1.91,1.26,0.799,0.811,1.18,0.618,1.66,0.507,1.47,0.93,1.79,1.27,1.87,2.27,2.24,0.817,1.09
ACTATTAGTTGATTTAGGGCAACCGATACGACGC,1.57,2.39,2.12,1.32,1.41,0.00966,0.993,0.345,1.47,0.582,0.736,0.306,0.883,1.2,0.356,1.52,0.806,0.367
TCATATAGGTAAAAGTTGAAAGTCGGTGTGGTAA,4.15,3.58,0.876,1.75,1.63,0.929,0.491,1.56,1.48,1.04,0.645,0.703,0.395,1.69,1.83,0.586,-0.0355,0.425
CCGACTGGGGCAAAGGCTACCATACTCAGTACGA,2.79,3.71,-0.0188,-0.284,0.531,-0.487,-0.267,-0.203,-0.204,0.812,0.592,0.577,0.501,-0.632,0.387,-0.182,-0.604,-0.299
ACTATTAGTTGAGACCAGGGCAACCGATAGGTTG,0.0901,0.557,0.284,0.911,-0.00507,0.204,0.236,0.191,0.419,0.628,0.667,0.276,0.568,-0.232,0.3,1.79,0.11,0.0358
TCTTGTAGATCAATAGAGGTTAGGAAAGTGCGCT,2,0.75,0.694,0.358,0.823,2.06,0.156,1.41,0.518,0.535,0.826,0.947,0.486,0.658,1.29,2,-0.0407,0.48
GCTGCTAGGTCACGTTGGTCAGCTAACGGGTACG,5.22,4.99,0.1,-0.257,1.72,1.74,-0.356,2.81,-0.306,4.18,3.68,4.37,5.6,1.5,3.09,3.38,1.79,0.836
AGAATGAGGTTAAGGTCAGGGAAACAGAATACAT,3.24,4.55,1.51,0.964,3.35,3.77,1.59,4.47,2.44,4.27,4.1,4.97,4.67,1.43,4.93,4.39,4.62,2.36
AGAACGAGAGCAATGAGTTGATAGCACGGGTGGC,0.0253,-0.231,-0.979,-0.694,-1.02,-0.378,-0.202,-0.818,-0.732,-0.525,-0.971,-0.154,-0.0386,-0.0984,0.0785,-0.86,-1.05,0.253

Sequence,PBM binding z-score [1],PBM binding z-score [2],PBM binding z-score [3],PBM binding z-score [4],PBM binding z-score [5],PBM binding z-score [6],PBM binding z-score [7],PBM binding z-score [8],PBM binding z-score [9],PBM binding z-score [10],PBM binding z-score [11],PBM binding z-score [12],PBM binding z-score [13],PBM binding z-score [14],PBM binding z-score [15],PBM binding z-score [16],PBM binding z-score [17],PBM binding z-score [18]
CCTTACGGGTCACTGACAGGATATAGCATTTGGA,3.33,3.54,1.02,0.966,2.23,3.03,0.183,3.85,1.33,3.95,2.9,4.97,4.62,1.76,5.05,2.62,0.268,0.961
CGACCTAGGTCATTGACAGGACAGTGAATAGTAA,3.78,3.8,0.789,0.214,2.3,1.99,-0.114,3.08,0.169,3.9,3.01,5.2,4.67,2.83,3.09,3.2,0.892,1.47
CCTTACGGGTCACTGCAGGTTATAGCATCGGAGT,3.51,3.76,-0.541,-0.0144,1.95,4.74,0.0878,4.05,0.239,3.97,3.23,4.87,4.67,1.59,5.03,4.41,0.184,1.17
ATCTCTAGGTAACCAAATTCAGTGAATGCCGAAC,3.66,2.72,0.888,0.995,0.658,0.0913,0.615,0.166,0.995,0.377,0.339,0.22,0.428,0.324,0.301,0.659,0.778,0.572
GGTCGGAGGACAAGGTCAGAGCTTTGTCCGTAGA,0.195,1.61,-0.429,-1.06,1.09,1.63,0.0611,1.82,-0.267,3.62,3.33,3.31,4.24,0.467,2.46,3.12,1.85,0.993
ATCCAAAGGTCGTGAGGTGAGTATACAGAAAGGC,0.752,2.92,1.39,0.827,1.97,3.64,0.629,4.91,1.46,4.4,3.47,5.02,4.46,1.72,5.91,3.66,1.97,1.63
TTACCAAGGTGAAAGGTCGTGGATGCACGCCTTG,3.06,5.11,0.851,-0.117,2.21,4.12,0.543,6.44,0.268,3.33,2.98,5.09,2.53,0.256,6.85,3.45,0.939,0.435
ATTGAAAGGTCGAAGGTGAGTATACCCACCCGAA,0.108,2.82,1.09,0.602,2.51,3.15,0.394,4.57,0.818,3.83,2.54,4.17,3.76,1.26,5.43,2.22,0.13,0.982
GGAACGAGTGCAAAGTTGATAGCATCTGTCGACG,-0.204,0.102,-0.12,0.22,-0.16,0.715,0.211,0.728,-0.6,0.396,-0.159,0.335,0.145,3.22,0.874,-0.385,-0.711,1.88
ATCTCTAGGTAACCAAGTTCACTGAATGCCGAAC,3.89,3.32,0.487,1.47,1.17,3.1,3.34,1.64,0.615,1.9,2.26,1.55,1.41,1.74,1.36,2.34,1.27,3.34
CGAACGAGGGCATGAGTTGATATCAAATGCCGAT,3.23,2.11,0.21,-0.287,0.26,0.636,-0.013,0.352,-0.464,2.01,0.794,1.37,1.81,2.39,0.883,1.14,-0.157,2.28
GCATATAGGGAATACAAGGTGAAAGTCCGATTGT,1.83,1.35,0.819,-0.152,0.308,0.0196,-0.0382,1.58,0.263,0.266,0.509,0.203,0.249,0.292,0.268,3.15,0.78,-0.263
CCGAGTAGGTTATGGGGCATTCAGGCAACGGTGA,3.19,3.21,-0.378,0.039,0.874,-0.0382,0.0489,0.571,0.139,0.99,1.08,0.469,0.552,0.0295,0.728,0.503,0.317,-0.196
CCTACTGGGCCATGAGGTCATTGATATCAACGTT,4.24,5.54,0.512,-0.0861,2.41,4.71,3.85,4.49,0.257,2.91,3.32,3.54,2.78,1.42,3.58,3.97,4.36,4.75
GCAGACAGGTGAAACGCAGTTAACTCAGGGTGGC,0.917,0.29,-1.71,-0.986,-0.869,-0.255,-0.841,0.164,-0.965,0.589,-0.134,0.384,0.0446,-0.62,0.577,0.459,-0.813,-0.764

# — the supplement of paper PMC6555819
